Experimental data from PubChem BioAssay AID623957 (NMMLSC, 2012).
The source made the active and inactive calls.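 How the source made its calls: active means compounds whose fitted half-maximal concentration for lowering the signal is under 100 µM; inactive means the rest.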

Assay: compound effect on K562 vector-control line – cell-based, flow cytometry, cherry pick set 1, counter-screen for ABCB6 inhibitor project, dose response (AID 623957)
Conditions: K562 vector-only cells, flow cytometry fluorescence, 1 h; series mostly up to 100 µM

| SMILES | outcome |
| --- | --- |
| CC1CCN(c2ccc3nnc(CCC(=O)NC(C)C)n3n2)CC1 | inactive |
| O=C(CCc1nnc2ccc(N3CCC4(CC3)OCCO4)nn12)N1CCCCC1 | inactive |
| CCOC(=O)CNC(=O)CCc1nnc2ccc(N3CCC(C)CC3)nn12 | inactive |
| CC1CC(C)CN(C(=O)CCc2nnc3ccc(N4CCCCC4)nn23)C1 (stereo unspecified) | inactive |
| CCN1CCN(C(=O)CCc2nnc3ccc(N4CCC5(CC4)OCCO5)nn23)CC1 | inactive |
| CCOC(=O)C(C)NC(=O)CCc1nnc2ccc(N3CCC(C)CC3)nn12 (stereo unspecified) | inactive |
| CC1CCN(c2ccc3nnc(CCC(=O)NCCCOC(C)C)n3n2)CC1 | inactive |
| CCOCCCNC(=O)CCc1nnc2ccc(N3CCCCC3)nn12 | inactive |
| CCOC(=O)N1CCN(CC(=O)Nc2ccc(C)cc2)CC1 | inactive |
| COC(=O)c1ccc(NC(=O)c2nc(S(=O)(=O)Cc3cccc(C)c3)ncc2Cl)cc1 | inactive |
| CCOC(=O)C(C)NC(=O)CCc1nnc2ccc(N3CCCCC3)nn12 (stereo unspecified) | inactive |
| CCCNC(=O)CCc1nnc2ccc(N3CCC(C)CC3)nn12 | inactive |
| CC1CCN(c2ccc3nnc(CCC(=O)N4CCCCC4)n3n2)CC1 | inactive |
| CC1CCN(C(=O)CCc2nnc3ccc(N4CCC5(CC4)OCCO5)nn23)CC1 | inactive |
| CCC(C)NC(=O)CCc1nnc2ccc(N3CCC(C)CC3)nn12 (stereo unspecified) | inactive |
| CCN(CC)CCNC(=O)CCc1nnc2ccc(N3CCC(C)CC3)nn12 | inactive |

| SMILES | outcome |
| --- | --- |
| COC(=O)C(NC(=O)CCc1nnc2ccc(N3CCC(C)CC3)nn12)C(C)C (stereo unspecified) | inactive |
| CCOC(=O)C1CCN(C(=O)CCc2nnc3ccc(N4CCN(C)CC4)nn23)CC1 | inactive |
| CC(C)CCNC(=O)CCc1nnc2ccc(N3CCC(C)CC3)nn12 | inactive |
| COCCCNC(=O)CCc1nnc2ccc(N3CCC(C)CC3)nn12 | inactive |
| COC(=O)C(NC(=O)CCc1nnc2ccc(N3CCCCC3)nn12)C(C)C (stereo unspecified) | inactive |
| Cc1cccc(NC(=O)c2nc(S(=O)(=O)Cc3ccccc3)ncc2Cl)c1 | inactive |
| COCCNC(=O)CCc1nnc2ccc(N3CCC(C)CC3)nn12 | inactive |
| CCN(CC)S(=O)(=O)c1cccc(-n2c(O)c(C=Nc3ccccc3C(=O)O)c3ccccc3c2=O)c1 | inactive |
| CN1CCN(C(=O)CCc2nnc3ccc(N4CCC5(CC4)OCCO5)nn23)CC1 | inactive |
| O=C(Nc1ccc(F)cc1)c1nc(S(=O)(=O)Cc2ccccc2)ncc1Cl | inactive |
| Cc1ccc(NC(=O)c2nc(S(=O)(=O)Cc3ccccc3)ncc2Cl)cc1 | inactive |
| Cc1cccc(CS(=O)(=O)c2ncc(Cl)c(C(=O)Nc3c(C)cccc3C)n2)c1 | inactive |
| CCc1ccc(CNC(=O)C2Cc3cc(S(=O)(=O)N4CCCC4)ccc3N2C(C)=O)cc1 (stereo unspecified) | inactive |
| O=C(CN1CCCCC1)Nc1cccc(Br)c1 | inactive |
| Cc1cccc(CS(=O)(=O)c2ncc(Cl)c(C(=O)Nc3ccc(F)cc3)n2)c1 | inactive |
